Screening data (PubChem BioAssay)
In the library only some 1.7% were active in any assay of this set; here they are far more common.
GLP-1R inv ag: inverse agonists of human GLP-1 receptor; Potency, µM (highest dose often 38.3 µM), actives largely listed as inhibitors; 410,000 tested, 1.6% active; P43220; AID 624417; HEK293 GLP-1R CRE-luciferase, luminescence, 24 h; GLP-1R form is constitutively active; note: nearly all actives have a fitted effect of over 55% in size
Target sequence (P43220 whole entry, looked up): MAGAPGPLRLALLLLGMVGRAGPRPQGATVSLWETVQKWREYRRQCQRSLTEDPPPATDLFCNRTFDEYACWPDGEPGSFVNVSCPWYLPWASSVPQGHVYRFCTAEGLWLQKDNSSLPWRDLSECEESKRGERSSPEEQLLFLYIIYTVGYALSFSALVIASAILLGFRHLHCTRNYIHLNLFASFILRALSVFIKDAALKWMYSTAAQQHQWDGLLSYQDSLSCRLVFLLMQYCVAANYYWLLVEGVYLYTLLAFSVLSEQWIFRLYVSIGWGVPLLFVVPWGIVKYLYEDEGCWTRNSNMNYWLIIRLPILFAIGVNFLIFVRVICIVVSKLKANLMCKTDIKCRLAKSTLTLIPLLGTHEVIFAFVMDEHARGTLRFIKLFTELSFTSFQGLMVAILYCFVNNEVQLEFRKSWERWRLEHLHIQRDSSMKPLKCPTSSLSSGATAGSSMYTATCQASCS
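Stable HEK293 clone (constitutively active GLP-1R + cAMP-response luciferase); 200 cells/uL plated, 12 h pre-culture, compound 24 hr, 37 deg C/5% CO2; detection reagent 12 min RT; luminescence.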
HEK293 tox: cytotoxic in the GLP-1 receptor inverse agonist counter-screen; Potency, µM (doses to about 38.3 µM), actives largely listed as inhibitors; 410,000 tested, 0.13% active; HEK293 cAMP-luciferase reporter cells, luminescence, 24 h;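 note: loss of luciferase light is scored as toxicity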
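1536-well qHTS counterscreen of the MLSMR; 200 cells/uL, 12 h pre-incubation, 23 nL cpd, 24 h at 37 deg C 5% CO2, luciferase detection reagent, 12 min RT, luminescence. Inhibition = undesired.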
GLP-1R agonist: GLP-1 receptor (human) agonism; HEK293 GLP-1R CRE-luciferase, luminescence, 4-6 h; cells express a hypersensitive GLP-1R form; Potency, µM (series often up to 45.6 µM), hits mostly activators; 380,000 tested, 0.007% active
PTHR1 agonist: agonists of human PTHR1 parathyroid hormone receptor. Q03431. HEK293 GP2 PTHR1 cells, GloSensor cAMP luminescence, 1 h. Potency, µM (series often up to 115 µM), hits mostly activators. 410,000 tested, 0.075% active. AID 743266; note: nearly all actives have a fitted effect of over 55% in size
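HEK-293-derived GP2 cells expressing PTHR1 and a GloSensor cAMP reporter, 3,000/well, plated overnight, given luciferin plus IBMX (each 0.5 mM as added) for 1 h at 37 °C, then compound for 1 h at 37 °C. Luminescence was read after 15 min at room temperature.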
RGS4 inh: human RGS4 inhibition; P49798; Transcreener GDP fluorescence polarization, RGS4-accelerated GTP hydrolysis; Potency, µM (top dose mostly 114 µM), most hits filed as inhibitors; 390,000 tested, 0.039% active; AID 504845; note: nearly all actives have a fitted effect of over 75% in size
Target sequence (P49798 whole entry, looked up): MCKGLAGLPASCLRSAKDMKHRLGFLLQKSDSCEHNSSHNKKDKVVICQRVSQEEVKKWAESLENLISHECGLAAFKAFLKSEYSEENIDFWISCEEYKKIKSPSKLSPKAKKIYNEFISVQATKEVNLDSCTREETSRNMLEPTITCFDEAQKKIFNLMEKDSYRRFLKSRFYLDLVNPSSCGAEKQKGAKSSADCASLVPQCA
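MLSMR compounds (23 nl, pin-transferred) preincubated 10 min at room temperature with a 500nM (2x) first reagent, then RGS4 at 900nM (2x) plus Transcreener GDP mix added; fluorescence polarization (620/688 nm) read before and after 90 min at 30 °C.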
Each line names hits and unclear results; the compound was inactive in the other large screens; ! = a repeat was not active. Calls come from the whole dose curve; as a rule, active = well fitted curve in the direction sought with a large enough effect; inconclusive = small, poorly fitted or top-dose-only effect, or another doubt; inactive = no such curve, though single readings can be large; an effect the other way counts as inactive or inconclusive.

COc1ccccc1-c1ncn(Cc2cccc(-c3ccccc3)c2)c1CC(C)C	GLP-1R inv ag inconclusive, HEK293 tox inconclusive (no result: RGS4 inh)
NS(=O)(=O)c1cc(C(=O)OCC(=O)Nc2ccc3[nH]c(=O)[nH]c3c2)ccc1Cl	RGS4 inh inconclusive
COc1cc(NC(=O)c2cc3cc4ccc(C)cc4nc3o2)cc(OC)c1OC	none
CCn1nc(-c2cccs2)nc2c(=O)n(C)c(=O)nc1-2	GLP-1R inv ag 2.82µM, HEK293 tox inconclusive
CN1CCCCC1c1cccnc1 (configuration not stated)	RGS4 inh 37.7µM (no result: GLP-1R inv ag, HEK293 tox, GLP-1R agonist, PTHR1 agonist)
COc1cccc(CN2CCN(C(=O)COc3ccc4ccccc4c3)CC2)c1	GLP-1R inv ag 11.2µM
O=C(c1ccccc1Cl)N1CCC(c2nc3ccccc3s2)CC1	none (no result: GLP-1R agonist)
CC12CCC3c4ccc(OC(=O)N(CCCl)CCCl)cc4CCC3C1CCC2O (configuration not stated)	GLP-1R inv ag 10µM, HEK293 tox inconclusive
O=C(NCCc1ccccc1)c1ccc(CSc2nc3cccnc3n2Cc2ccc(F)cc2)cc1	GLP-1R inv ag inconclusive (no result: GLP-1R agonist)
CNCCCN1c2ccccc2CCc2ccccc21	GLP-1R inv ag 3.98µM
N.N.N.N.N.N.N.N.N.N.N.N.N.N.O.O.[Ru+4].[Ru+5].[Ru+5]	RGS4 inh 18.9µM (no result: GLP-1R inv ag, HEK293 tox, GLP-1R agonist, PTHR1 agonist)
C[C@@H]1[C@H](O)[C@@H](C)C=CC=CCCC=CC=CC=CC=C[C@H](O[C@H]2O[C@@H](C)[C@H](O)[C@@H](N)[C@@H]2O)CC2O[C@](O)(C[C@@H](O)[C@H](O)CC[C@@H](O)C[C@@H](O)C[C@@H](O)CC(=O)O[C@H]1C)C[C@H](O)[C@H]2C(=O)O	none (no result: GLP-1R inv ag, HEK293 tox, PTHR1 agonist, RGS4 inh)
O=C(CF)NC(Nc1cccc2cccnc12)C(Cl)(Cl)Cl (configuration not stated)	GLP-1R inv ag 10µM
COc1ccc(CN(CCc2c[nH]c3ccccc23)Cc2ccc(OC)cc2)cc1	GLP-1R inv ag 10µM, HEK293 tox inconclusive
CC(C)C[C@H]1CNC(=S)N1CC1CCN(CC2CCC(C(C)(C)C)CC2)CC1 (some centres not stated)	none
COCCNCCOc1ccc(C(C)(C)c2ccccc2)cc1	GLP-1R inv ag 10µM
CC1=C(C(=O)OCC(C)C)C(c2cccs2)NC(=S)N1 (configuration not stated)	GLP-1R inv ag inconclusive, HEK293 tox inconclusive
CCOC(=O)c1c(C)n(-c2ccc(OC)cc2)c2ccc(O)c(CN(C)C)c12	GLP-1R inv ag 5.62µM, HEK293 tox inconclusive
Cc1ccccc1CN1CCN(Cc2ccccc2)CC1	PTHR1 agonist 44.7µM
CCOCc1c(C(=O)Nc2ccc3nc(N4CCOCC4)sc3c2)oc2ccccc12	GLP-1R inv ag inconclusive, HEK293 tox inconclusive
NC(=O)CI	RGS4 inh 18.9µM (no result: GLP-1R inv ag, HEK293 tox, GLP-1R agonist, PTHR1 agonist)
COc1ccc2c(c1)CCc1c(C(=O)Nc3c(C)nn(Cc4ccccc4C)c3C)noc1-2	GLP-1R inv ag 10µM (no result: GLP-1R agonist)
O=c1nc(/C=C/c2ccc(Cl)cc2Cl)cc(C(F)(F)F)[nH]1	GLP-1R inv ag 3.98µM, RGS4 inh inconclusive
CCC(=O)O[C@@](Cc1ccccc1)(c1ccccc1)[C@H](C)CN(C)C	none (no result: GLP-1R inv ag, HEK293 tox, PTHR1 agonist, RGS4 inh)
Cc1ccc(C(=O)Nc2ccncc2)cc1S(=O)(=O)N1CCCCC1	none (no result: RGS4 inh)
NC(CCc1ccccc1)c1csc(NC(=O)Nc2ccccc2Oc2ccccc2)n1 (configuration not stated)	GLP-1R inv ag inconclusive (no result: RGS4 inh)
Cc1ccc(C(=O)NCCSC2CCCCC2)cc1S(=O)(=O)Nc1ccccc1	GLP-1R inv ag 11.2µM, HEK293 tox inconclusive
C=C[C@H](Cc1ccccc1)N(Cc1ccccc1)S(=O)(=O)N(Cc1ccccc1)[C@H](C=C)Cc1ccccc1	none
O=C1C=C(c2c(O)ccc3ccccc23)c2ccccc2C1=O	GLP-1R inv ag inconclusive, HEK293 tox 10µM, RGS4 inh inconclusive
CCOP(=O)(CCP(=O)(OCC)OCC)OCC.C[CH2][Sn]([Cl])([Cl])[CH2]C	GLP-1R inv ag inconclusive, HEK293 tox 12.6µM, RGS4 inh inconclusive
CCOC(=O)c1c(C)n(-c2ccc(C)cc2)c2c(C(C(C)=O)C(=O)O)c(Br)c(O)c(O)c12 (configuration not stated)	HEK293 tox inconclusive, RGS4 inh inconclusive
O=C(NCCc1ccccc1)c1ccc2nccnc2c1	GLP-1R inv ag 5.01µM
COCCCN1Cc2ccccc2C1=N	none
CCOC(=O)Nc1ccc(NCc2ccc(F)cc2)nc1N	RGS4 inh 8.43µM
COc1ccc(CS(=O)(=O)/C(Cl)=C(/Cl)C(=O)Nc2ccc(OC)nc2)cc1	GLP-1R inv ag inconclusive, HEK293 tox 11.2µM
S=C(S)N1CCCC1	RGS4 inh 5.32µM!
Cc1ccc(NC(=O)COc2ccc(-c3nn(C)c(=O)c4ccccc34)cc2)c(C)c1	none (no result: GLP-1R agonist)
CCCCNC(=S)Nc1ccc(C(F)(F)F)cc1	GLP-1R inv ag inconclusive, HEK293 tox inconclusive
Cc1ccc(S(=O)(=O)N2CCC(C(=O)OCc3ccccc3)CC2)cc1C	GLP-1R inv ag 10µM
Oc1c(Br)cc(Br)cc1CN1CCN(Cc2ccccc2)CC1	GLP-1R inv ag 10µM
CCCOP(=O)(OCCC)c1nc(-c2ccccc2)oc1NCc1ccccc1	GLP-1R inv ag 10µM
C[N+](C)(C)CCOC(=O)C(O)(c1ccccc1)c1ccccc1	none (no result: GLP-1R inv ag, HEK293 tox, PTHR1 agonist, RGS4 inh)
COc1ccc2nc(N3CCN(C(=O)CS(=O)(=O)c4ccc(C)cc4)CC3)sc2c1	none (no result: GLP-1R agonist)
COc1ccccc1CNc1nc(NCc2ccccc2OC)c2sccc2n1	GLP-1R inv ag 11.2µM, HEK293 tox inconclusive (no result: RGS4 inh)
CCN(CC)CCOc1ccc(/C(=C(/Cl)c2ccccc2)c2ccccc2)cc1	GLP-1R inv ag 11.2µM, HEK293 tox inconclusive
Cc1[nH]c2c(Cl)cccc2c1CCN	GLP-1R inv ag inconclusive
Cc1c(CN2CCC(CO)(CCOc3ccccc3)CC2)[nH]c2c(Cl)cccc12	GLP-1R inv ag 4.47µM, HEK293 tox inconclusive
COc1ccccc1CNCC(=O)Nc1cc(S(=O)(=O)N2CCCCC2)ccc1C	GLP-1R inv ag inconclusive
CCOC(=O)C(O)(c1ccc(NC(=S)NC(=O)c2ccc(Cl)cc2Cl)c(C)c1)C(F)(F)F (configuration not stated)	GLP-1R inv ag 3.98µM, HEK293 tox inconclusive
CCc1cc(OC)c(CC(C)N)cc1OC (configuration not stated)	none (no result: GLP-1R inv ag, HEK293 tox, PTHR1 agonist, RGS4 inh)
O=c1[nH]c(=S)n(CCC2=CCCCC2)c(O)c1/C=N/Nc1ccccc1	GLP-1R inv ag 4.47µM, RGS4 inh inconclusive
CCOc1ccc(-c2cc(C)[n+](CCc3ccc(OC)c(OC)c3)c(-c3ccc(OCC)cc3)c2)cc1	GLP-1R inv ag 6.31µM, HEK293 tox inconclusive
C[C@]12CCC3C(CCC4=C(Cl)C(=O)CC[C@@]43C)C1CCC2O (some centres not stated)	none (no result: GLP-1R inv ag, HEK293 tox, PTHR1 agonist, RGS4 inh)
CC/C(=C(\c1ccc(O)cc1)c1ccc(OCCN(C)C)cc1)c1ccccc1	GLP-1R inv ag inconclusive
NS(=O)(=O)c1ccc(NC2=CC(=O)C(=O)c3ccccc32)cc1	HEK293 tox inconclusive
